# Laboratory results from article PMC7862700, “An all-to-all approach to the identification of sequence-specific readers for epigenetic DNA modifications on cytosine”.
# Experiments:
# Test in all cases: DAPPL (digital affinity profiling via proximity ligation, sequencing); 10 mM Tris-HCl pH 7.5, 50 mM NaCl, 1 mM DTT, 4% glycerol, room temperature, 30 min; GST-TFs on glutathione beads, 16-mer random dsDNA library, 0.1% formaldehyde crosslink after washing; high values mean tight binding
# Settings in all cases: protein: recombinant; tags: N-terminal GST; dsDNA, one strand shown
# ERF = molecular target: T1, ERF (Homo sapiens, UniProt P50548 1-548)
# T1 sequence: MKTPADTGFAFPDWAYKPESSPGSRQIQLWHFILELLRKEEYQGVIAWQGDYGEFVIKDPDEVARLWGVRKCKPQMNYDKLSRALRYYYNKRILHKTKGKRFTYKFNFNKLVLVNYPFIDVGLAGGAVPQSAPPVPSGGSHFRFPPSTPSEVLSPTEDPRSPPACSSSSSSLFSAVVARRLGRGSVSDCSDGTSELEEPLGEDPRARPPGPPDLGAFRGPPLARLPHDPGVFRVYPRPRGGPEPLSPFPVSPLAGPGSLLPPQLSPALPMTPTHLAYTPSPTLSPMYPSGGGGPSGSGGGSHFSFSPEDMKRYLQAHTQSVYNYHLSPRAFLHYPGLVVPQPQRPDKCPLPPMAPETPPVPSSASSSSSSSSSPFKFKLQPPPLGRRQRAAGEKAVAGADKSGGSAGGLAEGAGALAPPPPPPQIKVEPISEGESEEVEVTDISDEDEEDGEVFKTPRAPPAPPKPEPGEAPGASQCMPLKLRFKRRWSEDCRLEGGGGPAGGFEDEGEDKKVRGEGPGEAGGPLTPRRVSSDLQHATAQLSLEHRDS
# How it was run: (§1)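 Human transcription factors carrying a GST fusion were produced in yeast, bound to glutathione beads, tagged with DNA barcodes and pooled together with a tag-only sample. Each pool was held with 200 nmole of a random double-stranded 16-mer DNA library in Tris/NaCl/DTT/glycerol buffer for 30 min at room temperature, then washed, crosslinked in 0.1% formaldehyde, proximity-ligated with BsaI/T4 ligase (1 h, 37 °C), PCR-amplified and sequenced on an Illumina NextSeq500. Binding signal is the read frequency of each hexamer for a given factor divided by its frequency in the tag-only sample.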
# ETV3L = molecular target: T2, ETV3L (Homo sapiens, UniProt Q6ZN32 1-361)
# T2 sequence: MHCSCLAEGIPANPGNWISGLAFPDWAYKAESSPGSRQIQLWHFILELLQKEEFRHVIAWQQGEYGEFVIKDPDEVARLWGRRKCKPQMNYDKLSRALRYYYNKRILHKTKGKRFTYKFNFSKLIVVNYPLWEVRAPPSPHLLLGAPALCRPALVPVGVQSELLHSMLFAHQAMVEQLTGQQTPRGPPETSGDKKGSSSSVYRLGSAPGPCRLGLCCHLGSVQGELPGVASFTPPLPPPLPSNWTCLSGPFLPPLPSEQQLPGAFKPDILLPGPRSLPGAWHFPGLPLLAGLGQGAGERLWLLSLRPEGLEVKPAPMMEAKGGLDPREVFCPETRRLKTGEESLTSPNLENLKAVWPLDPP
# How it was run: as §1
# ETS2 = molecular target: T3, ETS2 (Homo sapiens, UniProt P15036 1-469)
# T3 sequence: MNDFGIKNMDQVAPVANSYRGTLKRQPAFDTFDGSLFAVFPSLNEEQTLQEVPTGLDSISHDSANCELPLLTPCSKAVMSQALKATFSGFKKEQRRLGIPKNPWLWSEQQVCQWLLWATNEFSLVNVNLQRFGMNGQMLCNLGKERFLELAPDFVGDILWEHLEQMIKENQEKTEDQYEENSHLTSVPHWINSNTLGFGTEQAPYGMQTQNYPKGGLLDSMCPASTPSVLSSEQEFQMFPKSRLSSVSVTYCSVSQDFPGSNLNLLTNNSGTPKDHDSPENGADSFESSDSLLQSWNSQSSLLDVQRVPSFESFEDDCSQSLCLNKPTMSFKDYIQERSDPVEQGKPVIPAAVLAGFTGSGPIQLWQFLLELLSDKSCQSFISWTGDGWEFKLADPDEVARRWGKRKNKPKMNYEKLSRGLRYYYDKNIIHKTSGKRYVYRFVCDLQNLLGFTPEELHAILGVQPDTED
# How it was run: as §1
# SPDEF = molecular target: T4, SPDEF (Homo sapiens, UniProt O95238 1-335)
# T4 sequence: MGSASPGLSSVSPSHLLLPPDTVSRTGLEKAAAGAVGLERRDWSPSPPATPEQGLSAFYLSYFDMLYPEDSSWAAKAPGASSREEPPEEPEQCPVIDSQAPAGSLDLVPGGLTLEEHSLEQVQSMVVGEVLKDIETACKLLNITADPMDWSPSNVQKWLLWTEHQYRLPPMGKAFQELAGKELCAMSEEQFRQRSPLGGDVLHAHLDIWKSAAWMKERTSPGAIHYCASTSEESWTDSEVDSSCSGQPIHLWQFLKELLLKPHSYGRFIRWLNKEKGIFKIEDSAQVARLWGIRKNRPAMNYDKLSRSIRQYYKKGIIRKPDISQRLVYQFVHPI
# How it was run: as §1
# ETV7 = molecular target: T5, ETV7 (Homo sapiens, UniProt Q9Y603 1-341)
# T5 sequence: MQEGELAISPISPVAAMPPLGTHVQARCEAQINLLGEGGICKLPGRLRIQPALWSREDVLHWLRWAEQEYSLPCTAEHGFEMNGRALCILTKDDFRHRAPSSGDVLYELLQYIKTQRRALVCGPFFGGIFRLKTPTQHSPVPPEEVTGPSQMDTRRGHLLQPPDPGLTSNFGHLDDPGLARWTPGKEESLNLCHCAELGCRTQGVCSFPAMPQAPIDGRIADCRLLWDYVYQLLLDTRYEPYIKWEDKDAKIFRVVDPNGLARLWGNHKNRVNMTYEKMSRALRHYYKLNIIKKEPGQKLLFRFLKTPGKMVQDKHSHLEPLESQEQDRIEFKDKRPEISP
# How it was run: as §1
# ELF5 = molecular target: T6, ELF5 (Homo sapiens, UniProt Q9UKW6-2 1-255)
# T6 sequence: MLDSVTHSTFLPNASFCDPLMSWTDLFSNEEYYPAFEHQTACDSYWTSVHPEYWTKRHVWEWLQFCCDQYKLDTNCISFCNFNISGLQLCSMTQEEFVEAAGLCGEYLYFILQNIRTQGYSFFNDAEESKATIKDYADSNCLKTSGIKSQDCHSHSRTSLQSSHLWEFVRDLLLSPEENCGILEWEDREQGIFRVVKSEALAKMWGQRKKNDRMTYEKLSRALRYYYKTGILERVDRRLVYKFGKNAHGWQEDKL
# How it was run: as §1
# ETV3 = molecular target: T7, ETV3 (Homo sapiens, UniProt P41162-2 1-143)
# T7 sequence: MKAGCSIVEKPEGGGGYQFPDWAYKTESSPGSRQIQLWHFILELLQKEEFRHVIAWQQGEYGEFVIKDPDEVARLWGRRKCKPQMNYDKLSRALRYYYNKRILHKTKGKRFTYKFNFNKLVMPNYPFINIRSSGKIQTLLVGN
# How it was run: as §1
# ETV6 = ETV6 (Homo sapiens, UniProt P41212 1-452)
# How it was run: as §1
# Sequence of ETV6 (P41212 whole entry): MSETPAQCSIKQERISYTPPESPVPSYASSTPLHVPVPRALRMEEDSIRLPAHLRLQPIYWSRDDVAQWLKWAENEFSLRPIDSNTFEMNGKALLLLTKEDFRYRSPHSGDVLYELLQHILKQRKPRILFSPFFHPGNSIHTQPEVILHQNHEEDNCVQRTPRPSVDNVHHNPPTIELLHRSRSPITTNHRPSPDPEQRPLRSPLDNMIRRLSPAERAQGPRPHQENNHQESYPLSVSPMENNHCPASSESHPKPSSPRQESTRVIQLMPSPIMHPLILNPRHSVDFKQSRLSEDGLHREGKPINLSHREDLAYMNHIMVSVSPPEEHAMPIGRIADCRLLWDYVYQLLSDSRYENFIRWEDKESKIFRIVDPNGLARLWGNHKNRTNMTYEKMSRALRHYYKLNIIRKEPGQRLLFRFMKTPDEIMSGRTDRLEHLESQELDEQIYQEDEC
Sequence,binding signal (ERF),binding signal (ETV3L),binding signal (ETS2),binding signal (SPDEF),binding signal (ETV7),binding signal (ELF5),binding signal (ETV3),binding signal (ETV6)
ACACCC,"1.17 fold enrichment (6-mer frequency, TF over GST control)","1.18 fold enrichment (6-mer frequency, TF over GST control)","1.09 fold enrichment (6-mer frequency, TF over GST control)","1.21 fold enrichment (6-mer frequency, TF over GST control)","1.09 fold enrichment (6-mer frequency, TF over GST control)","1.12 fold enrichment (6-mer frequency, TF over GST control)","1.14 fold enrichment (6-mer frequency, TF over GST control)","1.01 fold enrichment (6-mer frequency, TF over GST control)"
TCCAAA,"1.14 fold enrichment (6-mer frequency, TF over GST control)","1.18 fold enrichment (6-mer frequency, TF over GST control)","1.16 fold enrichment (6-mer frequency, TF over GST control)","1.15 fold enrichment (6-mer frequency, TF over GST control)","1.14 fold enrichment (6-mer frequency, TF over GST control)","1.15 fold enrichment (6-mer frequency, TF over GST control)","1.2 fold enrichment (6-mer frequency, TF over GST control)","1.14 fold enrichment (6-mer frequency, TF over GST control)"
TTCCCT,"1.58 fold enrichment (6-mer frequency, TF over GST control)","1.69 fold enrichment (6-mer frequency, TF over GST control)","1.75 fold enrichment (6-mer frequency, TF over GST control)","1.47 fold enrichment (6-mer frequency, TF over GST control)","1.55 fold enrichment (6-mer frequency, TF over GST control)","2.49 fold enrichment (6-mer frequency, TF over GST control)","1.75 fold enrichment (6-mer frequency, TF over GST control)","1.66 fold enrichment (6-mer frequency, TF over GST control)"
AAGCTA,"1.18 fold enrichment (6-mer frequency, TF over GST control)","1.2 fold enrichment (6-mer frequency, TF over GST control)","1.14 fold enrichment (6-mer frequency, TF over GST control)","1.16 fold enrichment (6-mer frequency, TF over GST control)","1.2 fold enrichment (6-mer frequency, TF over GST control)","1.11 fold enrichment (6-mer frequency, TF over GST control)","1.2 fold enrichment (6-mer frequency, TF over GST control)","1.1 fold enrichment (6-mer frequency, TF over GST control)"
TACAAC,"1.1 fold enrichment (6-mer frequency, TF over GST control)","1.11 fold enrichment (6-mer frequency, TF over GST control)","1.12 fold enrichment (6-mer frequency, TF over GST control)","1.17 fold enrichment (6-mer frequency, TF over GST control)","1.09 fold enrichment (6-mer frequency, TF over GST control)","1.09 fold enrichment (6-mer frequency, TF over GST control)","1.15 fold enrichment (6-mer frequency, TF over GST control)","1.11 fold enrichment (6-mer frequency, TF over GST control)"
CGACGA,"1.12 fold enrichment (6-mer frequency, TF over GST control)","1.13 fold enrichment (6-mer frequency, TF over GST control)","1.13 fold enrichment (6-mer frequency, TF over GST control)","1.13 fold enrichment (6-mer frequency, TF over GST control)","1.11 fold enrichment (6-mer frequency, TF over GST control)","1.09 fold enrichment (6-mer frequency, TF over GST control)","1.12 fold enrichment (6-mer frequency, TF over GST control)","1.17 fold enrichment (6-mer frequency, TF over GST control)"
